# Screen size: about 330,000 compounds; about 7,700 (2.3%) were called active. Inconclusive results (about 26%) are left out. Calls come from the whole dose curve; as a rule, active = well fitted inhibition curve with a large enough effect; inconclusive = small, poorly fitted or top-dose-only effect, or effect the other way; inactive = flat fitted curve, though single readings scatter. The list comes from a sample in which actives are over-represented; it also holds similar structures and randomly drawn compounds.
# Assay: qHTS screen for small molecules that inhibit ELG1-dependent DNA repair in human embryonic kidney (HEK293T) cells expressing luciferase-tagged ELG1; note: nearly all actives have a fitted effect of over 55% in size
# Settings: HEK293T ELG1-luciferase reporter, luminescence, 16 h, DNA damage induced by 5-fluorouridine; series mostly up to 46.1 µM; activity change, negative = inhibition: at the top concentration
# How it was run: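 Cells (2,000 per well) received 5-fluorouridine plus test compound or DMSO and were incubated 16 hr at 37 °C, 5% CO2. Luciferase activity was read by luminescence 30 min after ONE-Glo addition; signal suppression marked inhibition of damage-induced ELG1 function.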
# % is set by controls: 0 for no effect and ±100 for the full control effect; potency is the fitted concentration of half-maximal effect.
SMILES,"activity change, negative = inhibition",Potency
Cc1ccc(N(Cc2ccc(C(=O)Nc3ccccc3C(=O)NCc3ccco3)cc2)S(C)(=O)=O)cc1C,–,4.61 µM (active)
Cc1cccc(NC(=O)c2ccc3c(=O)n(CC4CCCO4)c(=S)[nH]c3c2)c1 (stereo not given),–,16.4 µM (active)
Cc1ccc(C)c(N2CCN(C(=O)Cn3ncn4cccc4c3=O)CC2)c1,-9.5% (inactive),–
CCCn1c(C(C)Nc2nc(-c3ccc(C)cc3)cs2)nc2cc(Cl)c(N3CCCCC3)cc21 (stereo not given),16.4% (inactive),–
CC(=O)NCCC(=O)Nc1cc(S(=O)(=O)N2CCCCC2)ccc1Oc1cccc(C)c1,21% (inactive),–
CCN(CC)S(=O)(=O)c1cc(C(=O)Nc2cc(S(=O)(=O)N3CCOCC3)ccc2N2CCCC2)ccc1F,-9.98% (inactive),–
Cc1nc(/N=C(\N)NC(=O)NC2CCCCC2)nc2ccccc12,–,9.2 µM (active)
CCOc1ccccc1-c1cc(C(=O)N/N=C(\C)c2cccnc2)c2ccccc2n1,-12.8% (inactive),–
c1ccc2c(NCC3CCCO3)nc(-c3ccncc3)nc2c1 (stereo not given),–,18.4 µM (active)
Cc1ccc(NC(=O)C/C(N)=N/O)cc1Cl,0.53% (inactive),–
COc1ccc(C(=O)NC(=S)Nc2ccccc2N2CCN(S(C)(=O)=O)CC2)cc1OC,–,14.6 µM (active)
CCOc1ccc(-n2c(SCC(=O)Nc3cc(C(=O)O)ccc3Cl)nc3ccccc3c2=O)cc1,8.71% (inactive),–
Nc1nc(NCc2ccccc2)n(-c2ccccc2)n1,3.41% (inactive),–
CS(=O)(=O)c1ccc2nc(NC(=O)CN3CCCCCC3)sc2c1,10.2% (inactive),–
O=C(Cn1cnc2ccccc2c1=O)NCC1COc2ccccc2O1 (stereo not given),-0.196% (inactive),–
Cc1ccc(NC(=O)COC(=O)C2CC2)cc1S(=O)(=O)N1CCOCC1,10.1% (inactive),–
Cc1nn(-c2ccccc2)c(C)c1NC(=O)COc1ccc(Cl)cc1Cl,–,20.6 µM (active)
COc1cc(-c2noc(C3CCCN(S(=O)(=O)c4cccc(Cl)c4)C3)n2)cc(OC)c1OC (stereo not given),–,20.6 µM (active)
O=C(NC1CCCC1)C(c1ccco1)N(C(=O)c1ccco1)c1ccc(F)cc1 (stereo not given),-2.68% (inactive),–
CN(C)CCNC(=O)Cc1ccc([N+](=O)[O-])cc1,15.5% (inactive),–
CC(C(=O)c1ccc(-c2ccccc2)cc1)[n+]1cccc(Br)c1 (stereo not given),1.43% (inactive),–
Cc1ccc(C(=O)O)cc1NC(=O)c1ccc(Cn2nc(C)c(Cl)c2C)o1,4.59% (inactive),–
COc1ccc(CNC(=O)COC(=O)C(CCSC)N2C(=O)c3ccccc3C2=O)cc1 (stereo not given),0% (inactive),–
CC(C)[C@H](NC(=O)N1CCn2c1nc1ccccc12)C(=O)NCCc1ccccc1,6.27% (inactive),–

SMILES,"activity change, negative = inhibition",Potency
CC(Oc1ccc(Br)cc1)C(=O)NCC(c1ccco1)N1CCCCC1 (stereo not given),-0.374% (inactive),–
COc1ccccc1-c1nn(Cc2ccccc2)cc1C(=O)N1CCN(c2ncccn2)CC1,-22.5% (inactive),–
O=C1C=C(c2ccnc3cc(Cl)ccc23)C[C@@H](c2ccc3c(c2)OCO3)C1,5.67% (inactive),–
O=C(CSc1ncnc2sccc12)NC1CCS(=O)(=O)C1 (stereo not given),6.81% (inactive),–
Oc1ccc(/C=N/Nc2nc(-c3ccccc3F)nc3ccccc23)c(O)c1,–,14.6 µM (active)
C=CCC[C@@H](Cc1ccc(F)cc1)C(=O)OC[C@@H](C)NC(=O)[C@H](CC=C)CC(=O)N(CCO)Cc1ccccc1,0% (inactive),–
CCN(CC(=O)NC(C)C)C(=O)c1cc(S(=O)(=O)N2CCCCC2)ccc1N1CCCCC1,0.278% (inactive),–
O=C(CN1CCc2ccccc2C1)Nc1cccc(S(=O)(=O)N2CCOCC2)c1,-1.35% (inactive),–
CN(CC(=O)Nc1ccc(F)cc1)CC(=O)Nc1ccc(Cl)c(S(=O)(=O)N2CCOCC2)c1,–,18.3 µM (active)
O=C(CN1CCN(c2ccccn2)CC1)N1CCc2ccccc21,1.75% (inactive),–
CC[C@]12c3[nH]c4ccc(Cl)cc4c3CCN1C(=O)[C@@H](CC(=O)NCCCOC)C[C@@H]2C(=O)N1CCN(C(=O)C2CC2)CC1,-3.04% (inactive),–
CCCN1CCn2c3c(c4cc(Br)ccc42)CCCC31 (stereo not given),4.36% (inactive),–
COc1cc(C(=O)N(Cc2ccc(N(C)C)cc2)C2CCS(=O)(=O)C2)cc(OC)c1OC (stereo not given),-9.44% (inactive),–
CC(C)c1ccc2oc(=O)cc(CN3CCN(Cc4ccccc4)CC3)c2c1,-6.46% (inactive),–
O=[N+]([O-])c1ccc(O)c(/C=N/Nc2ccccc2[N+](=O)[O-])c1,–,18.3 µM (active)
COc1ccccc1N1CCN(C(=O)c2cc(-c3ccc(Cl)c(Cl)c3)on2)CC1,22.4% (inactive),–
Cn1c(=O)c2c(nc(NCCc3ccccc3)n2Cc2ccccc2)n(C)c1=O,–,23.1 µM (active)
CCOc1ccccc1NC(=O)CCc1nnc2ccc(NCc3ccco3)nn12,4.95% (inactive),–
O=C(CC(=O)Nc1ccc(Cl)c(Cl)c1)N/N=C/c1ccc(O)cc1,-5.06% (inactive),–
CCC1CCCCN1C(=O)CSc1nc2c(c(=O)n1C)SC(C)C2 (stereo not given),-8.54% (inactive),–
Cc1ccc(NC(=O)CN(C)C(=O)c2cccc(S(=O)(=O)N3CCCC3)c2)cc1,7.43% (inactive),–
COc1cc(C(=O)NCc2nnc(SCC(=O)c3ccc(Cl)cc3)o2)cc(OC)c1OC,7.16% (inactive),–
Cc1ccc(CSCC(=O)N(C)CC(=O)Nc2ccc(C)cc2)cc1,-21.2% (inactive),–
CC(C)Oc1ccc(S(=O)(=O)N2CCOCC2)cc1NC(=O)C1CSC2(C)CCC(=O)N12 (stereo not given),-16.4% (inactive),–

SMILES,"activity change, negative = inhibition",Potency
CCCc1nc(SCC(=O)N2CCCC2)c2c(=O)n(C)c(=O)n(C)c2n1,-27.9% (inactive),–
COc1ccc(Cl)cc1NC(=O)CN(C)CC(=O)Nc1ccc2c(c1)OCO2,-25.5% (inactive),–
COc1cccc(CNC(=O)C(=O)NCCC2CCCCN2S(=O)(=O)c2ccc(C)cc2)c1 (stereo not given),-29.2% (inactive),–
CN(C)S(=O)(=O)c1ccc(C(=O)NCC(C)(C)N2CCOCC2)cc1,-0.438% (inactive),–
Cc1nn(C)c(C)c1NS(=O)(=O)c1ccc(OC(F)(F)F)cc1,0.543% (inactive),–
O=C(N[C@H]1C/C=C\C(c2cccc(F)c2)N(Cc2ccccc2)C(=O)C1)OCC1c2ccccc2-c2ccccc21 (stereo not given in full),-4.08% (inactive),–
Cc1cccc(C)c1NC(=O)COC(=O)c1c(C)nn(-c2ccccc2)c1C,-24.2% (inactive),–
O=C(CCN1C(=O)[C@@H]2Cc3ccccc3CN2C1=O)NCCc1ccccc1,-2.64% (inactive),–
O=C(CSc1nnc(COc2ccc(Cl)cc2)n1Cc1ccco1)N1CCNC1=O,-1.34% (inactive),–
Cc1cccc(NC(=O)N(Cc2cc3cc(C)cc(C)c3[nH]c2=O)CC2COCCO2)c1 (stereo not given),–,11.6 µM (active)
Cc1ccc(S(=O)(=O)NCC(=O)N2CCN(c3ccccn3)CC2)cc1,-7.21% (inactive),–
COc1ccc(C(CNC(=O)c2ccc(NS(=O)(=O)c3ccc(F)c(C)c3)cc2)N(C)C)cc1 (stereo not given),14.9% (inactive),–
COc1ccc(/C(C)=N/Nc2cc(C(F)(F)F)ccc2Cl)c(OC)c1,-5.75% (inactive),–
COc1ccc2nc(Nc3nc(-c4cc5ccccc5oc4=O)cs3)sc2c1,–,3.66 µM (active)
COc1cccc(OC)c1C(=O)NC(=S)NCc1ccco1,14% (inactive),–
CC[C@@H]1CCCCc2ccccc2[C@@H](C(=O)C[C@H](O)CC(C)=O)OC1=O,-3.84% (inactive),–
COc1ccc(NC(=O)CN(C)C(=O)c2ccc(COc3ccccc3)o2)cc1,14.6% (inactive),–
Cc1ccccc1Cn1c(=O)[nH]c2ccccc21,-14.6% (inactive),–
C=CCC[C@@H](Cc1ccc(F)cc1)C(=O)OC[C@H](Cc1c[nH]c2ccccc12)NC(=O)[C@@H](CC=C)CC(=O)N(CCO)Cc1ccccc1,–,20.6 µM (active)
COc1ccc(Cl)cc1NC(=O)COC(=O)c1ccc(Br)o1,22.8% (inactive),–
O=C(NCCCO)c1cc2c([nH]c3ccccc32)c(-c2ccc(F)cc2)n1,–,18.3 µM (active)
CC(=O)N1CCCc2cc(S(=O)(=O)N3CCCC(C(=O)N4CCN(c5cccc(Cl)c5)CC4)C3)ccc21 (stereo not given),–,20.6 µM (active)
COc1ccc(CCNc2nc(C)cc(C)n2)cc1OC,-0.316% (inactive),–
CN(c1ccc(OCC(=O)O)cc1)S(=O)(=O)c1ccc2ccccc2c1,6.18% (inactive),–

SMILES,"activity change, negative = inhibition",Potency
CCc1nn(CC(=O)N2CCN(c3cc(C)ccc3C)CC2)c(=O)c2cc3occc3n12,9.86% (inactive),–
COc1ccc(CCNC(=O)COC(=O)c2cnc(Cl)c(Cl)c2)cc1,14.7% (inactive),–
Cc1cccc2cc(CN(Cc3cccs3)C(c3nnnn3C3CCCC3)C(C)C)c(=O)[nH]c12 (stereo not given),–,11.6 µM (active)
O=C(NCCN1CCOCC1)c1cccc(S(=O)(=O)Nc2ccc(F)cc2)c1,4.32% (inactive),–
O=C(Nc1ccc(C(F)(F)F)cc1)c1cccc(-n2cnnn2)c1,-22.7% (inactive),–
CCc1ccnc(NC(=O)Nc2ccc(OCc3ccccc3)cc2)c1,11.6% (inactive),–
CCCCC(CC)CNCc1cccn1CCN1CCOCC1 (stereo not given),-7.51% (inactive),–
CC(C)(c1ccccc1)c1ccc(OCCN2CCCC2)cc1,3.08% (inactive),–
CC1CCc2[nH]c3ccc(C(=O)N(C)CC(=O)Nc4cccc(F)c4)cc3c2C1 (stereo not given),-15.3% (inactive),–
Cn1c(CC(=O)NNC(=O)c2ccccc2F)nc2ccccc21,-2.35% (inactive),–
COc1ccc2oc(C(=O)N(CC(C)C)C3CCS(=O)(=O)C3)c(C)c2c1 (stereo not given),2.82% (inactive),–
O=c1c2cc(Br)ccc2nc(-c2cccc(Cl)c2)n1O,–,18.3 µM (active)
COC(=O)[C@]1(Cc2ccccc2)N[C@H](CN(C)S(=O)(=O)c2ccc(F)cc2)[C@@H]2C(=O)N(Cc3ccccc3)C(=O)[C@@H]21,-21.5% (inactive),–
CCc1cccc(NC(=O)CCCN2C(=O)C(c3ccccc3)Oc3cccnc32)c1 (stereo not given),-11.3% (inactive),–
OC(CN=c1sc2ccccc2n1CC(O)COc1ccccc1)COc1ccccc1 (stereo not given),–,20.6 µM (active)
CC(=O)c1c(C)[nH]c(C(=O)N2CCN(S(=O)(=O)c3ccc(F)c(F)c3)CC2)c1C,8.13% (inactive),–
CCCN(CC1CC1)C(=S)NC(=O)c1ccccc1Br,-17.4% (inactive),–
O=C(c1cccs1)N1CCN(Cc2ccc3c(c2)OCO3)CC1,-19.8% (inactive),–
Cc1cc(C(=O)OC(C)C(=O)Nc2cccc(S(=O)(=O)N3CCOCC3)c2)c(C)o1 (stereo not given),-16.8% (inactive),–
Cn1cccc1C(=O)OCC(=O)NCCc1ccccc1,0% (inactive),–
O=C(OCC(=O)N1CCCCCC1)c1ccc(Cl)nc1,0.267% (inactive),–
Cc1nn(CC(=O)Nc2nc3ccccc3s2)c(C)c1[N+](=O)[O-],19.8% (inactive),–
FC(F)(F)c1ccc2c3n(nc2c1)CCN=C3c1ccc(Cl)cc1,20% (inactive),–

# From PubChem BioAssay AID504467 (National Center for Advancing Translational Sciences (NCATS), 2011)
